Measured values as given in PubChem BioAssay (NCI).
Compounds without any hit were thinned out: in the full panel of roughly 83,000, 20% have a hit.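 Assay: single dose, 48 h. Readout: percent growth (0 = no net growth; negative = cell death). Active: <10.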 The source made the active and inactive calls.

What was measured:
Test in all cases: NCI-60 one-dose screen, 48 h (100 = growth as untreated, 0 = no growth, -100 = all killed)
Settings in all cases: 10 µM
NCI-H23 lung = test system: NCI-H23 lung
NCI-H226 lung = test system: NCI-H226 lung
NCI-H322M lung = test system: NCI-H322M lung
HOP-62 NSCLC = test system: HOP-62 NSCLC
NCI-H460 lung = test system: NCI-H460 lung
NCI-H522 lung = test system: NCI-H522 lung
A549/ATCC NSCLC = test system: A549/ATCC NSCLC
786-0 renal = test system: 786-0 renal
COLO 205 colon = test system: COLO 205 colon
DU-145 prostate = test system: DU-145 prostate

Measured: growth

Cc1cccc(NC2=C(C#N)C(=O)NC3(CCCC3)S2)c1
inactive: NCI-H23 lung 100% | NCI-H226 lung 96.5% | NCI-H322M lung 112% | HOP-62 NSCLC 98.7% | NCI-H460 lung 107% | NCI-H522 lung 15.8% | A549/ATCC NSCLC 30.2% | 786-0 renal 103% | COLO 205 colon 127% | DU-145 prostate 117%

O=C(C[P+](c1ccccc1)(c1ccccc1)c1ccccc1)C[P+](c1ccccc1)(c1ccccc1)c1ccccc1
active: NCI-H23 lung -14.5% | NCI-H226 lung -71.8% | NCI-H322M lung -59.3% | HOP-62 NSCLC -59.8% | NCI-H460 lung -68.3% | NCI-H522 lung -83.8% | A549/ATCC NSCLC -27.9% | 786-0 renal -97.9% | COLO 205 colon -27.9% | DU-145 prostate -94%

COc1ccc(-c2cc(-c3ccc(N(C)C)cc3)c(C#N)c(N3CCCC3)n2)cc1
inactive: NCI-H23 lung 93.6% | NCI-H226 lung 82.5% | NCI-H322M lung 92.3% | HOP-62 NSCLC 99.7% | NCI-H460 lung 69.9% | NCI-H522 lung 69.4% | A549/ATCC NSCLC 77.2% | 786-0 renal 95.6% | COLO 205 colon 65.9% | DU-145 prostate 86.8%

FC(F)(F)c1ccc(-c2cnc(Cl)nc2N2CCC3(CC2)OCCO3)cc1
inactive: NCI-H23 lung 94.9% | NCI-H226 lung 94.4% | NCI-H322M lung 91.7% | HOP-62 NSCLC 97.2% | NCI-H460 lung 100% | NCI-H522 lung 63.2% | A549/ATCC NSCLC 90.2% | 786-0 renal 95.5% | COLO 205 colon 93.2% | DU-145 prostate 95.5%

O=C(N/N=C\c1cc(Cl)ccc1[N+](=O)[O-])c1ccco1
inactive: NCI-H23 lung 98.2% | NCI-H226 lung 105% | NCI-H322M lung 126% | HOP-62 NSCLC 110% | NCI-H460 lung 101% | NCI-H522 lung 97.2% | A549/ATCC NSCLC 90.7% | 786-0 renal 95.6% | COLO 205 colon 139% | DU-145 prostate 108%

CCCCCCN1CCN(Cc2ccc(N(CC)CC)cc2)C(=O)C1=O
active: NCI-H522 lung -7.64% | COLO 205 colon 6.83% | DU-145 prostate -7.77%
inactive: NCI-H23 lung 39.9% | NCI-H226 lung 64.2% | NCI-H322M lung 32% | HOP-62 NSCLC 33.3% | NCI-H460 lung 10.5% | A549/ATCC NSCLC 21.6% | 786-0 renal 51.3%

ClCC#CCSc1ncnc2c1ncn2CC#CCCl
inactive: NCI-H322M lung 15.3% | A549/ATCC NSCLC 46.5% | 786-0 renal 13.3% | COLO 205 colon 54.4%
active: NCI-H23 lung -6.61% | NCI-H226 lung -13.6% | HOP-62 NSCLC -58.4% | NCI-H460 lung 1.04% | NCI-H522 lung -56% | DU-145 prostate -20.9%

COC(=O)[C@@H]1[C@H](O)[C@H](C)[C@H](O)[C@@](C)(O)/C=C\C=C(C)C(=O)Nc2c(C)c(OC(C)=O)c3c(c2O)C(=O)C(C)=C2OCOC(=C23)C(C)=C[C@@](C)(O)[C@H](O)[C@@H](C)[C@H]1OC(C)=O
inactive: NCI-H23 lung 101% | NCI-H226 lung 109% | NCI-H322M lung 125% | HOP-62 NSCLC 111% | NCI-H460 lung 127% | NCI-H522 lung 105% | A549/ATCC NSCLC 110% | 786-0 renal 95.2% | COLO 205 colon 112% | DU-145 prostate 85.5%

CCOC(=O)CCC(NC(=O)c1ccc(N)cc1)C(=O)OCC (stereo not given)
inactive: NCI-H23 lung 99.1% | NCI-H226 lung 103% | NCI-H322M lung 108% | HOP-62 NSCLC 96% | NCI-H460 lung 118% | NCI-H522 lung 80.5% | A549/ATCC NSCLC 99.4% | 786-0 renal 110% | COLO 205 colon 105% | DU-145 prostate 112%

Cc1nc2c(c(=O)[nH]1)OCN(Cc1ccccc1)C2
inactive: NCI-H23 lung 100% | NCI-H226 lung 103% | NCI-H322M lung 105% | HOP-62 NSCLC 107% | NCI-H460 lung 110% | NCI-H522 lung 111% | A549/ATCC NSCLC 112% | 786-0 renal 101% | COLO 205 colon 112% | DU-145 prostate 108%

COc1ccc(NC2=NC(C)(CO)CS2)cc1 (stereo not given)
active: NCI-H522 lung -14.7%
inactive: NCI-H23 lung 97.1% | NCI-H226 lung 103% | NCI-H322M lung 102% | HOP-62 NSCLC 94.6% | NCI-H460 lung 100% | A549/ATCC NSCLC 42.8% | 786-0 renal 105% | COLO 205 colon 117% | DU-145 prostate 120%

CC1(C)Cc2c(sc3ncn4nc(-c5ccc(O)cc5)nc4c23)CO1
inactive: NCI-H23 lung 90.9% | NCI-H226 lung 57.9% | NCI-H322M lung 90.4% | HOP-62 NSCLC 79.2% | NCI-H460 lung 63.2% | NCI-H522 lung 53.5% | A549/ATCC NSCLC 63% | 786-0 renal 74.9% | COLO 205 colon 114% | DU-145 prostate 76.1%

c1ccc2c(c1)oc1c3cccnc3ccc21
inactive: NCI-H23 lung 86.8% | NCI-H226 lung 87.4% | NCI-H322M lung 66% | HOP-62 NSCLC 86.7% | NCI-H460 lung 81.6% | NCI-H522 lung 89.8% | A549/ATCC NSCLC 94.1% | 786-0 renal 94.4% | COLO 205 colon 104% | DU-145 prostate 102%

CC(=O)c1nc2ccccc2n1CCNC(N)=O
inactive: NCI-H23 lung 82.1% | NCI-H226 lung 100% | NCI-H322M lung 95% | HOP-62 NSCLC 70.3% | NCI-H460 lung 55.2% | NCI-H522 lung 61.8% | A549/ATCC NSCLC 62.3% | 786-0 renal 95.1% | COLO 205 colon 69.7% | DU-145 prostate 93.2%

CSc1cc(SC)ncn1
inactive: NCI-H23 lung 120% | NCI-H226 lung 107% | NCI-H322M lung 105% | HOP-62 NSCLC 108% | NCI-H460 lung 119% | NCI-H522 lung 100% | A549/ATCC NSCLC 105% | 786-0 renal 103% | COLO 205 colon 104% | DU-145 prostate 115%

CCC1(C(C)C)NC(=O)NC1=O (stereo not given)
inactive: NCI-H23 lung 99.1% | NCI-H226 lung 96.4% | NCI-H322M lung 110% | HOP-62 NSCLC 96% | NCI-H460 lung 110% | NCI-H522 lung 101% | A549/ATCC NSCLC 96.1% | 786-0 renal 97.7% | COLO 205 colon 115% | DU-145 prostate 104%

Cn1c([N+](=O)[O-])cnc1/C=C1\Oc2ccc(Cl)cc2C1=O
inactive: NCI-H322M lung 11.4%
active: NCI-H23 lung -12.7% | NCI-H226 lung -27.2% | HOP-62 NSCLC -17.2% | NCI-H460 lung -44.3% | NCI-H522 lung -50.3% | A549/ATCC NSCLC -40.9% | 786-0 renal -23.2% | COLO 205 colon -41.6% | DU-145 prostate -17.1%

CCOC(=O)c1ccoc1
inactive: NCI-H23 lung 103% | NCI-H226 lung 101% | NCI-H322M lung 85.1% | HOP-62 NSCLC 97.8% | NCI-H460 lung 101% | NCI-H522 lung 91.1% | A549/ATCC NSCLC 96.9% | 786-0 renal 99.1% | COLO 205 colon 101% | DU-145 prostate 109%

COc1cc(C2CC(c3ccc(Nc4ccnc5cc(Cl)ccc45)cc3)=NN2c2ccc(Cl)cc2)cc(OC)c1OC (stereo not given)
inactive: NCI-H23 lung 74.4% | NCI-H226 lung 82.9% | NCI-H322M lung 75.8% | HOP-62 NSCLC 46.8% | NCI-H460 lung 43.4% | A549/ATCC NSCLC 44.6% | 786-0 renal 68.8% | COLO 205 colon 75.7% | DU-145 prostate 64%
active: NCI-H522 lung 9.33%

COc1cc(/C(=C2/O[C@@H]([C@H]3COC(C)(C)O3)[C@H]3OC(C)(C)O[C@@H]23)c2ccc3ccccc3c2)cc(OC)c1OC
active: NCI-H522 lung 8.05% | A549/ATCC NSCLC -9.4% | 786-0 renal -1.42% | DU-145 prostate 2.86%
inactive: NCI-H23 lung 46.2% | NCI-H226 lung 66.9% | NCI-H322M lung 55.1% | HOP-62 NSCLC 48% | NCI-H460 lung 43.4% | COLO 205 colon 66.9%
